In the library only some 5.5% were active in any assay of this set; here they are far more common.
VP16 counter: Gal4-VP16 reporter inhibition counter-screen; Drosophila S2 Gal4-VP16 UAS-luciferase, luminescence, 20 h; Potency, µM (titrated, usually from 53.6 µM), for the others: at the highest dose activity, negative = inhibition, most hits filed as inhibitors; 310,000 compounds, 3.5% hits; AID 2546;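 note: Gal4-VP16 expression switched on by copper sulfate through the metallothionein promoter; % is set by controls: 0 for no effect and ±100 for the full control effect; nearly all actives have a fitted effect of over 50% in size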
Mito fusion yeast: inhibitors of mitochondrial division or activators of mitochondrial fusion; S. cerevisiae fusion-defective mutant growth rescue, CellTiterGlo 48 h; Potency, µM (doses to about 46.1 µM), for the others: top-dose growth rescue (activation), hits mostly activators; 320,000 compounds, 0.23% hits; note: % of control where 0% means no effect; nearly all actives have a fitted effect of over 45% in size
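Growth-rescue viability read-out: after 48 h at the non-permissive 37C in glycerol/ethanol YPEG, yeast mitochondrial fusion mutants are measured by CellTiterGlo luminescence; compounds (23 nl pinned per well) restoring growth score as division inhibitors or fusion activators.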
Integrin act MD: integrin-mediated muscular dystrophy alleviation activation; 350,000 compounds, 0.064% hits; Potency, µM (highest dose often 38.3 µM), inactives show at the highest dose activation, hits mostly activators; alpha7betagal myoblasts, beta-gal FDG fluorescence, 48 h; AID 624291;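 note: 100% = response of the positive control SU9516; nearly all actives have a fitted effect of over 60% in size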
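alpha7betagal+/- myoblasts (passage 13, 250/well) treated 48 h at 37C with compounds at 1:260 dilution of DMSO stock. Lysed, then beta-galactosidase activity read as FDG fluorescence (ex 480/em 540) after 30 min, with pre-read for autofluorescence.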
RORg inh: blocks mouse ROR gamma transcriptional activity; 310,000 compounds, 5.4% hits; P51450; Potency, µM (top dose mostly 53.6 µM), inactives show at the top dose activity change, negative = inhibition, hits mostly inhibitors; Drosophila S2 Gal4-RORgamma UAS-luciferase reporter, 20 h; note: % is set by controls: 0 for no effect and ±100 for the full control effect; nearly all actives have a fitted effect of over 60% in size
Target sequence (P51450 whole entry, looked up, the tested form may be a part): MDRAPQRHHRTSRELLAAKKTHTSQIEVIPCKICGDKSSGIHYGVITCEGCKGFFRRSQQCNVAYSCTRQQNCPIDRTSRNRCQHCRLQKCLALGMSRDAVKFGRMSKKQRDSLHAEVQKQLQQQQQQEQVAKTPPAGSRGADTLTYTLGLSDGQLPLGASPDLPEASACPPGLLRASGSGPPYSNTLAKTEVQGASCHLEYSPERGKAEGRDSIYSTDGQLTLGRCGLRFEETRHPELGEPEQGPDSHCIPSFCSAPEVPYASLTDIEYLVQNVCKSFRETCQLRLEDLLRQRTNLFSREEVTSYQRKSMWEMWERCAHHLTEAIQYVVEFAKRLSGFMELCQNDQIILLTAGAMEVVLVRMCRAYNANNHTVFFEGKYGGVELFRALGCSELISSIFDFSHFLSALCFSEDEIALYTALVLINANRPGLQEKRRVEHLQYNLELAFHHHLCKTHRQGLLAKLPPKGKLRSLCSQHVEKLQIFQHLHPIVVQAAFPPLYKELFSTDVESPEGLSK
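Compounds are pin-transferred onto Drosophila Schneider cells expressing a copper-inducible Gal4–ROR gamma transactivation domain fusion. After 1 hr, copper sulfate is added to 700 uM final; luciferase is read 20 hr later.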
uPA surface inh: blocks generation of uPA at the cell surface; cell surface uPA generation assay, qHTS; 330,000 compounds, 0.31% hits; Potency, µM (top dose mostly 38.3 µM), for inactives: at the top dose activity change, negative = inhibition, usual class: inhibitors; AID 540303; active = well fitted inhibition curve with a large enough effect; inconclusive = small, poorly fitted or top-dose-only effect; inactive = no such curve, though single readings can be large or run the other way; tested in mouse RAW 264.7 cells; note: % is set by controls: 0 for no effect and ±100 for the full control effect; nearly all actives have a fitted effect of over 55% in size
Chronic BCR inh: inhibitors of chronic active B-cell receptor signaling | ABC-DLBCL IkBa-CBG/CBR reporter, luminescence ratio, 4 h | Potency, µM (top dose mostly 46.1 µM), for the others: at the top dose activity change, negative = inhibition, actives largely listed as inhibitors | 340,000 compounds, 0.05% hits; active = well fitted inhibition curve with a large enough effect in the signal ratio, with a control signal flat, not every such curve was filed as active; inconclusive = small, poorly fitted or top-dose-only effect, or effect the other way, or a change in a side signal; the % refers to the signal ratio;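 note: plate controls were basal doxycycline-induced cells for no effect and cells given 10 µM MG132 for full effect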
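Compounds up to 46 uM were incubated four hours with TMD8 cells whose green CBG68 luciferase is fused to IkappaBalpha; red CBR luminescence normalised the signal, and concentration-effect curves were fitted to fusion, red and ratio data.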
Starred values were filed as active, the others as inactive; ? = inconclusive; . = no result shown; [ ] = dose if it differs, or a comment. Unless noted, calls come from the whole dose curve; as a rule, active = well fitted curve in the direction sought with a large enough effect; inconclusive = small, poorly fitted or top-dose-only effect, or another doubt; inactive = no such curve, though single readings can be large; an effect the other way counts as inactive or inconclusive. Potency is the fitted concentration of half-maximal effect.

SMILES	VP16 counter	Mito fusion yeast	Integrin act MD	RORg inh	uPA surface inh	Chronic BCR inh
CCOC(=O)c1cc(-c2ccc(OC)cc2)n(CCC(=O)NC2CCCCC2)c1C	.	.	.	.	.	-1.5%
O=C(NCCc1cnn(-c2ccccc2)c1)c1cc(COc2c(F)cccc2F)on1	0.8%	4.4%	-6.9%	43.5%	-4.3%	21.1%
O=C(Nc1ccc(S(=O)(=O)Nc2nccs2)cc1)c1ccc(=O)[nH]c1	-14.0%	2.8%	0.4%	-13.5%	4.7%	4.8%
O=C(CCSc1ccccc1)Nc1nnc(-c2cccs2)o1	10µM*	3.7%	-2.2%	4.47µM*	-17.6%	-0.5%
COCCNC(=S)N/N=C(\C)CCc1ccc2c(c1)OCO2	10µM*	-0.6%	-29.5%	4.47µM*	-3.8%	20µM*
COc1ccc(C(=O)NC(=S)N2CCC(C)CC2)cc1	3.98µM*	-5.8%	-8.5%	1.41µM*	-1.2%	4.4%
FC(F)(F)c1cc(CN2CC3(CCNCC3)C2)cc(C(F)(F)F)c1	-8.7%	.	.	-2.8%	.	.
N#C/C(=C(/O)CSc1nnc(Cc2cccs2)n1C1CCCCC1)c1nc2ccccc2[nH]1	-0.1%	?	?	-23.1%	10.3%	?
CC(NC(=O)CCl)c1ccc(Cl)c(Cl)c1 (stereo not given)	5.5%	-10.9%	-45.9%	-37.8%	-10.2%	?
COc1cccc(Nc2ccc(Nc3cccc(OC)c3)nn2)c1	-25.5%	10.8%	0.9%	11.2µM*	0.3%	?
OCC(O)C(O)C(O)C(O)CO (stereo not given)	-3.8%	.	.	10.1%	.	.
Cc1ccc(Cl)cc1NC(=O)c1ccc(Cn2cc(Cl)cn2)cc1	?	20µM*	-10.0%	21.8%	-5.9%	1.3%
COc1ccc(/C=C(/NC(=O)c2ccccc2)C(=O)N/N=C/c2sccc2C)cc1	?	-7.4%	9.4%	12.6µM*	-6.1%	?
CCOc1ccc(CC(=O)NNC(=S)NCCc2ccccc2)cc1	1.6%	2.4%	9.8%	-41.1%	-2.2%	-0.2%
Cc1cc(C)nc(NC2=NCCN2C(=O)NC2CCCCC2)n1	12.2%	-2.8%	-13.8%	-27.9%	7.2%	6.1%
CCCn1c(NC(=O)c2ccc(C)cc2)nc2ccccc21	0.631µM*	9.4%	-14.1%	2.24µM*	-0.4%	?
CC(c1n[nH]c(=S)n1Cc1ccccc1)N(C)C (stereo not given)	?	-4.2%	0.3%	1.78µM*	2.3%	-0.1%
CNC(=O)C1=C(C)NC(=S)NC1c1cccs1 (stereo not given)	-5.3%	-0.6%	5.2%	-6.6%	0.6%	-2.6%
CCOc1ccccc1NC(=O)c1nc[nH]c1C(=O)Nc1ccccc1OCC	3.98µM*	-3.3%	5.4%	2µM*	3.6%	-3.5%
Cc1nn(-c2ccccn2)c2nc(-c3cccs3)cc(C(=O)NCc3ccco3)c12	?	1.9%	13.0%	14.1µM*	-7.8%	17.4%
CCn1c(SCC(=O)NC2CCCC2)nnc1C(C)C	0.9%	1.1%	-15.9%	-1.9%	-3.9%	-2.4%
CCOC(=O)C(=Cc1ccc(Br)cc1)C(=O)OCC	?	-31.9%	-63.1%	14.1µM*	-11.8%	?
Cn1c(NC2CCCCC2)c(N=O)c(=O)n(C)c1=O	3.3%[10 µM]	3.5%	-75.0%	5.0%	2.3%	8.1%
CCN(CC(=O)Nc1ccc(NC(C)=O)cc1)C(=O)c1cc(CN2C(=O)c3ccccc3C2=O)ccc1OC	.	-4.7%	-4.1%	.	3.0%	2.6%
Nc1ccccc1Oc1ccccc1	-11.0%	.	.	-2.0%	.	.
SMILES	VP16 counter	Mito fusion yeast	Integrin act MD	RORg inh	uPA surface inh	Chronic BCR inh
COc1ccc(NC(=S)NCCSc2ccc(Cl)cc2)c(OC)c1	-0.4%[0.365 µM]	6.0%	-13.0%	1.12µM*	-5.5%	?
CCC(C)C(NC(=O)C1CCC(C)CC1)C(=O)NCc1ccco1 (stereo not given)	-4.0%	35.5µM*	?	-8.0%	-1.3%	-5.2%
CNc1nc(-c2ccc3c(c2)CCN3C(=O)c2ccc(F)cc2)cs1	25.0%	-1.0%	0.0%	13.3%	8.0%	?
CCCCn1c(SCC(=O)NCCCOC)nc2c(sc3ccccc32)c1=O	.	.	.	.	.	-8.2%
COc1ccc(C(=O)Oc2c(CN3CCOCC3)cc(Cl)c3cccnc23)cc1OC	.	.	-9.6%	.	10.8%	.
O=C(Cn1nc(C(F)F)cc1C(F)F)NNC(=S)Nc1ccc([N+](=O)[O-])cc1	?	-1.7%	?	10µM*	0.1%	?
Cc1cccc(C(=O)NC2=NCCS2)c1	-28.8%	14.2%	31.1%	11.2µM*	-11.7%	5.8%
O=C(NN=C1CCCC1)c1[nH]c2ccc(Br)cc2c1-c1ccccc1	?	14.9%	-29.9%	11.2µM*	-14.0%	?
CCOc1cc2[nH]c(=O)n(CCCN3CCN(c4ccc(OC)cc4)CC3)c(=O)c2cc1OCC	1.4%	0.4%	20.5%	2.0%	2.2%	6.1%
CC(C)Nc1nc(-c2ccccn2)nc(-c2ccccc2)c1C#N	?	5.8%	-8.9%	2.51µM*	0.5%	4.8%
CCN1CCN(C(=O)N[C@H](C(=O)N[C@@H]2C(=O)N3C(C(=O)O)=C(CSc4nnnn4C)CS[C@@H]23)c2ccc(O)cc2)C(=O)C1=O	-9.8%[17 µM]	.	.	-9.4%[16.9 µM]	.	.
CSCC[C@H](NC(=O)[C@H](CC(C)C)NC(=O)CNC(=O)[C@H](Cc1ccc(O)cc1)NC(=O)[C@H](Cc1ccccc1)NC(=O)[C@H](CCCCN)NC(=O)[C@H](CC(N)=O)NC(=O)[C@@H]1CCCN1C(=O)[C@H](CC(=O)O)NC(=O)[C@H](C)NC(=O)[C@@H]1CCC(=O)N1)C(N)=O	-3.8%	.	.	4.6%	.	.
CCCN1C(=O)/C(=C/c2ccc(N3CCCC3)c(C)c2)NC1=S	-2.9%	-7.6%	17.6%	23.7%	-3.1%	-0.9%
Fc1ccccc1CNC(=S)NCc1ccc(Cl)cc1	?	-9.1%	16.7%	7.94µM*	9.1%	8.8%
Cc1ccc(NC2=C(Cl)C(=O)c3ccccc3C2=O)cc1	?	0.3%	-54.4%	?	-2.3%	0.5%
CCC1Oc2ccccc2N(CC(=O)NCc2ccccc2)C1=O (stereo not given)	.	.	.	.	.	-13.7%
CC(C)(C)OC(=O)NCc1ccc(NC(=O)c2nc[nH]c2C(=O)N[C@@H](Cc2ccccc2)C(=O)OC(C)(C)C)cc1	11.2µM*	-4.6%	-39.4%	7.08µM*	-9.3%	?
Cc1cccn2cc(-c3cccc(S(=O)(=O)N4CC(C)OC(C)C4)c3)nc12 (stereo not given)	2.4%	-17.3%	-1.2%	-28.5%	0.9%	-2.3%
Cc1cccc(NC(=S)NCc2ccc3c(c2)OCO3)c1C	12.6µM*	-6.5%	2.0%	5.01µM*	-1.2%	3.6%
COC(=O)c1ccc(/C=C(\C#N)C(=O)NC(C)c2ccccc2)cc1 (stereo not given)	4.47µM*	-4.2%	-33.5%	0.501µM*	-9.2%	9.2%
Oc1c(C=NCc2ccc(F)cc2)[nH]c2ccc(Br)c(Cl)c12	-1.6%	-0.7%	.	-33.3%	.	4.9%
